Among all 39,000 compounds or so, about 3,300 (8.5%) were called active. The list comes from a sample in which actives are over-represented; it also holds similar structures and randomly drawn compounds.

The text below walks through data of the antibiotic and cytotoxicity screens of Wong et al. (2023).

The assay concerns HepG2. Kind of assay: cytotoxicity call (relative viability < 0.9). As to conditions: 10 µM.
On to `Cc1ccc(S(=O)(=O)Nc2ccc3c(c2)C(=O)N([C@H](C)CO)C[C@H](C)[C@@H](CN(C)C(=O)NC2CCCCC2)OCCCC[C@@H](C)O3)cc1`, for which the cytotoxicity call is “inactive”.

As to `C[C@@H]1CCCCO[C@@H](CN(C)S(C)(=O)=O)[C@H](C)CN([C@@H](C)CO)C(=O)c2cc(NS(=O)(=O)c3cn(C)cn3)ccc2O1`, the cytotoxicity call is “inactive”. With `O=C(N[C@@H]1CC=CC[C@H](CC(=O)N(CCO)Cc2ccccc2)C(=O)N[C@@H](Cc2ccccc2)COC1=O)OCC1c2ccccc2-c2ccccc21`, the cytotoxicity call is “inactive”. The value for `C[C@H](CO)N1C[C@H](C)[C@@H](CN(C)Cc2ccc(C(F)(F)F)cc2)Oc2c(NS(=O)(=O)c3ccc(Cl)cc3)cccc2C1=O` was “inactive”; that for `C[C@@H]1CCCCO[C@@H](CN(C)C(=O)Nc2ccccc2)[C@@H](C)CN([C@H](C)CO)C(=O)c2cc(NS(=O)(=O)c3ccc(Cl)cc3)ccc2O1` was “inactive”. For `COc1ccc(NC(=O)N[C@H]2CC[C@@H](CCNC(=O)CN3CCOCC3)O[C@@H]2CO)cc1` the value was “inactive”; for `C[C@@H]1CN([C@@H](C)CO)S(=O)(=O)c2ccc(Br)cc2O[C@@H]1CN(C)CC1CCOCC1`, “inactive”; for `CN(C)CCC(c1ccccc1)c1ccccn1.O=C(O)C=CC(=O)O` (centres undefined), “inactive”.

For the compound `C[C@@H]1CN([C@@H](C)CO)C(=O)c2cc(NC(=O)CCCN(C)C)ccc2O[C@H]1CN(C)S(=O)(=O)c1ccc(F)cc1`, the cytotoxicity call was “inactive”. For `C[C@@H]1CN([C@H](C)CO)C(=O)c2cc(NS(=O)(=O)c3ccc(Cl)cc3)ccc2O[C@@H](C)CCCCO[C@H]1CN(C)C(=O)Nc1ccc(C(F)(F)F)cc1` the value was “active”; for `C[C@H](CO)N1C[C@H](C)[C@H](CN(C)Cc2ccc(C(=O)Nc3ccccc3N)cc2)Oc2ccc(NC(=O)Nc3ccc(C(F)(F)F)cc3)cc2C1=O`, “active”; for `Cc1noc(C)c1S(=O)(=O)Nc1ccc2c(c1)C(=O)N([C@H](C)CO)C[C@H](C)[C@@H](CN(C)S(=O)(=O)c1ccc(Cl)cc1)O2`, “inactive”. The value for `COc1ccc2c3c(n(c2c1)C)[C@H](CO)N(C[C@]13CCN(CC1)Cc1ccccc1F)C(=O)Nc1ccc(cc1)F` was “inactive”. Consider `Cc1ccc(S(=O)(=O)N2C[C@H](O)COC[C@@H]3O[C@@H](CC(=O)NCc4ccc5c(c4)OCO5)CC[C@H]32)cc1`, for which the cytotoxicity call was “inactive”. For the compound `C[C@H]1CN([C@@H](C)CO)C(=O)c2cccc(NC(=O)Nc3ccc(C(F)(F)F)cc3)c2O[C@@H]1CN(C)C(=O)NC1CCCCC1`, the cytotoxicity call is “active”. For `COc1ccccc1NC(=O)Nc1ccc2c(c1)C(=O)N(C)C[C@@H](OC)[C@H](C)CN(Cc1ccccc1Cl)[C@H](C)CO2` the value was “inactive”; for `CC(C)NC(=O)[C@H]1CC[C@@H](n2c(NC(=O)c3ccc(F)cc3)nc3ccc(CN4CCC(C(C)(C)O)CC4)cc32)CC1`, “active”. For `CC12CC(OC1=O)C1(C)CCC3(C)C(=CCC4C5(C)CCC(O)C(C)(C)C5CCC43C)C1C2` (centres undefined) the value was “inactive”; for `O=c1cc(-c2ccccc2)oc2ccccc12`, “inactive”.

Take `C[C@@H]1CN([C@H](C)CO)C(=O)c2cc(NS(=O)(=O)c3ccc(F)cc3)ccc2O[C@H]1CN(C)Cc1ccc(-c2ccccc2)cc1`: the cytotoxicity call is “active”. For `CCN1CCN(Cc2ccc(C(=O)Nc3ccc(C)c(Oc4ccc5c(c4)CC(=O)N5)c3)cc2C(F)(F)F)CC1` the value was “active”.

Regarding `CC(C)NC(=O)[C@@]1(c2ccc([N+](=O)[O-])cc2)CC(=O)N(CC23CC4CC(CC(C4)C2)C3)[C@@H]1c1ccc(CO)cc1I`, the cytotoxicity call is “active”. As to `Cc1cc(Nc2cc(C)on2)nc([C@H]2CCN(C(=O)CN)C2)n1`, the cytotoxicity call was “inactive”. Take `C[C@@H]1CCCCO[C@@H](CN(C)S(C)(=O)=O)[C@@H](C)CN([C@H](C)CO)C(=O)c2cc(NS(=O)(=O)c3ccc(F)cc3)ccc2O1`: the cytotoxicity call was “inactive”.

`Cc1noc(C)c1NC(=O)Nc1ccc2c(c1)CC(=O)N([C@@H](C)CO)C[C@H](C)[C@@H](CN(C)C(=O)NC(C)C)O2`: the cytotoxicity call is “inactive”. The value for `C[C@H]1CN([C@@H](C)CO)C(=O)Cc2cc(NC(=O)NC3CCCCC3)ccc2O[C@@H]1CN(C)Cc1ccc(Oc2ccccc2)cc1` was “inactive”; that for `COCN(C#N)c1nc(N(C)C)nc(N(C)C)n1` was “inactive”; that for `C[C@H](CO)N1C[C@H](C)[C@H](CN(C)C(=O)Nc2cccc(Cl)c2Cl)OCc2ccccc2-c2c(n(C)c3ccccc23)C1=O` was “inactive”. For the compound `C[C@H]1CCCCO[C@H](CN(C)S(=O)(=O)c2ccc(Cl)cc2)[C@@H](C)CN([C@@H](C)CO)C(=O)c2cc(NC(=O)Nc3ccc4c(c3)OCO4)ccc2O1`, the cytotoxicity call is “active”.

Turning to `CCC(C)C(=O)OC1CC(C)C=C2C=CC(C)C(CCC3CC(O)CC(=O)O3)C21` (centres undefined), the cytotoxicity call was “inactive”. For `COc1ccccc1-c1ccc2c(c1)O[C@@H](CN(C)C(=O)c1ccncc1)[C@@H](C)CN([C@@H](C)CO)S2(=O)=O` the value was “inactive”. The value for `C[C@@H]1CCCCO[C@@H](CN(C)C(=O)c2ccncc2)[C@@H](C)CN([C@H](C)CO)C(=O)c2cc(NC(=O)NC3CCCCC3)ccc2O1` was “inactive”; that for `COc1ccc(S(=O)(=O)N(C)C[C@H]2Oc3ncc(Br)cc3C(=O)N([C@@H](C)CO)C[C@@H]2C)cc1` was “inactive”; that for `COc1ccc(S(=O)(=O)Nc2ccc3c(c2)CC(=O)N([C@@H](C)CO)C[C@@H](C)[C@@H](CN(C)Cc2ccc(Oc4ccccc4)cc2)O3)cc1` was “inactive”. Turning to `O=c1cn[nH]c(Nc2ccccc2)n1`, the cytotoxicity call was “inactive”. The value for `C[C@H]1CN([C@@H](C)CO)C(=O)Cc2cc(NC(=O)Nc3ccccc3)ccc2O[C@@H]1CN(C)Cc1ccc(C(=O)Nc2ccccc2N)cc1` was “inactive”; that for `C[C@H](CO)N1C[C@H](C)[C@H](CN(C)C(=O)Nc2ccc(C(F)(F)F)cc2)Oc2ncc(-c3ccc(C#N)cc3)cc2C1=O` was “inactive”.
